Only some compounds are listed: those with a hit (about 0.3% of all), similar ones and a draw of the others.
NPYLR7 ag = mosquito NPYLR7 agonism. AID 1259423. activation, % at 10 µM. 0.15% of 270,000 active. HEK293T NPYLR7/Galpha15, GCaMP6s calcium fluorescence; in the data active = activation above about 40%
mcGAS lum = mouse cGAS inhibition by luminescence; Q8C6L5; recombinant cGAS, Kinase-Glo ATP depletion luminescence; inhibition, % at 12.5 µM; 0.15% of 160,000 active
Target sequence (Q8C6L5 whole entry, looked up): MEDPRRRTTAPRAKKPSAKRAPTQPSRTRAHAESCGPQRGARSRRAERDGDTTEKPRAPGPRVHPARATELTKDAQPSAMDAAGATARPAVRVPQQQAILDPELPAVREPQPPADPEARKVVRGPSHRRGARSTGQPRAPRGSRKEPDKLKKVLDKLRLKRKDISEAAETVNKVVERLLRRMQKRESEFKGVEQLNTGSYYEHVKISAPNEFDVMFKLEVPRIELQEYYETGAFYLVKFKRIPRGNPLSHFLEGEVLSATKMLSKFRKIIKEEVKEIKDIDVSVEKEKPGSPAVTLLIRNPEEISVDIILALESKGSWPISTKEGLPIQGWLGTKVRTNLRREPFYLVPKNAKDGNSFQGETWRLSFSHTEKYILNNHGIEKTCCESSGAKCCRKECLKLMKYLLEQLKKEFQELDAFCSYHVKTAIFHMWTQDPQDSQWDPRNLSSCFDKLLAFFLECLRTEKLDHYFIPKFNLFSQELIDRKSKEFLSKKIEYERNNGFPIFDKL
hcGAS inh = blocks human cGAS activity; 0.081% of 290,000 active; Q8N884; AID 1259398; inhibition, % at 12.5 µM; recombinant h-cGAS, ATP depletion, Kinase-Glo luminescence
Hits are given with their value; . = inactive; / = not tested or not shown. Rule as the data show it, unless noted: active = inhibition above about 40%; inactive = the rest.

SMILES | NPYLR7 ag | mcGAS lum | hcGAS inh
Cc1ccc(-c2ccnc3c(C(=O)O)cnn23)o1 | . | / | .
CCc1nc(N=C(N)N)nc2cc(C)ccc12 | 62 | / | .
COc1ccc([N+](=O)[O-])cc1NC(=O)C1CCCC1 | . | . | .
CCCCN1CCC(COC(=O)c2cc(Cl)c(N)c3c2OCCO3)CC1 | . | 91 | .
Cc1nn2c(=O)[nH]c(SCC(N)=O)nc2c1-c1ccccc1 | . | . | 55
N#Cc1cc(I)c(O)c([N+](=O)[O-])c1 | . | / | 67
CCN(CCOc1ccccc1)C(=O)C1CCC(O)CC1 (stereo unspecified) | . | . | .
CNC(=S)NNc1c(Cl)cc(Cl)cc1Cl | . | / | .
CCN(CC)C(=O)C1CCCN(C(=O)CCc2c(C)nn(-c3ccc(C(C)C)cc3)c2C)C1 (stereo unspecified) | . | . | .
CC(=O)N1CCc2c(sc(NC(=O)c3ccccc3)c2-c2nc3ccccc3s2)C1 | . | / | .
COC(=O)c1c(C)c2c(c(C)c1O)OC(=O)c1c(C)c(Cl)c(O)c(Cl)c1O2 | . | . | .
CCOc1ccc2cc(-c3nc4ccccc4s3)c(=O)oc2c1 | . | . | .
Cc1nccn1CC(C)CNC(=O)N1CCC(C(C)C)CC1 (stereo unspecified) | . | 68 | .
Cc1nc(-c2ccsc2)sc1C(=O)NCc1ccccc1 | . | . | .
COc1ccc(NC(=O)C2C=CCN2)cc1NC(=O)c1ccco1 (stereo unspecified) | 64 | . | .
Cc1cccc(C(=O)N2CCN(C(c3ccccc3)c3ccc(Cl)cc3)CC2)c1 (stereo unspecified) | . | . | .
COc1ccc(/C=C2\Oc3c(ccc4c3CN(C3CC3)CO4)C2=O)cc1 | . | . | .
OC[C@@H](O)C(O[C@@H]1O[C@H](CO)[C@H](O)[C@H](O)[C@H]1O)[C@H](O)[C@@H](O)CO (stereo partly specified) | / | / | .
CC(C)Oc1c(-c2ccco2)c(=O)c1=O | . | / | 66
OC(c1ccccc1)=c1ccc2cccc3ncnc1c23 | . | / | .
COc1cc(C=C(C#N)S(=O)(=O)c2cc(Cl)ccc2Cl)cc(OC)c1 | . | / | .
CN(C(=O)CCl)c1nnc(C23CC4CC(CC(C4)C2)C3)s1 | . | 60 | .
O=C1CCCN2C(=N1)SC(=S)N2CN1CCN(Cc2ccccc2)CC1 | . | / | .
Nc1ncnc2c1ncn2[C@@H]1O[C@H](CO)[C@H](O)C1O (stereo partly specified) | 96 | . | .
Cn1c(=O)n(Cc2c(Cl)cccc2Cl)c(=O)c2c1nc1n2CCCN1Cc1ccco1 | . | . | .
SMILES | NPYLR7 ag | mcGAS lum | hcGAS inh
COC(=O)C1=C(C)NC(=O)NC1c1ccccc1[N+](=O)[O-] (stereo unspecified) | . | . | .
O=C(c1cc2ncc(CCO)cn2n1)N1CCC1c1ccc(F)cc1 (stereo unspecified) | . | . | .
CNC(=O)c1cnc(/C=C/c2csc(-c3ccsc3)n2)[nH]c1=O | 67 | / | .
CC(C)N1CCc2c(sc(NC(=O)C3CC3)c2-c2nc3ccccc3s2)C1 | 166 | . | 45
CCOC(=O)CCNc1ccc(Nc2ccc(C)cc2)c2c1C(=O)c1ccccc1C2=O | . | . | .
N=C(N)c1ccc(OCCCCCOc2ccc(C(N)=O)cc2)cc1 | . | . | .
CCN(CC)CC(=O)N1N=C(c2ccc(Cl)cc2)CC1c1ccco1 (stereo unspecified) | . | . | .
COc1cc(C)c(S(=O)(=O)Nc2cccc(C(F)(F)F)c2)cc1C | . | / | .
COc1ccc2oc(=O)c(-c3nnc(Nc4cc(Cl)ccc4OC)s3)cc2c1 | 56 | . | .
O=C(c1ccco1)N(Cc1nccn1Cc1c(F)cccc1Cl)C1CC1 | . | . | .
COc1cc(C)c2c(c1C=O)Oc1c(c(C)c(O)c3c1C(O)OC3=O)OC2=O (stereo unspecified) | . | 41 | 70
COc1ccc(CCNC(=O)c2c(C)noc2-c2ccccc2Cl)cn1 | . | . | .
Cc1ccc(C=C(C#N)S(=O)(=O)c2ccc(Br)cc2)o1 | . | / | .
CNC(=O)c1nn(CCOc2ccc(C)cc2)c(=O)c2ccccc12 | . | / | .
CN1C(=S)N(c2ccc3c(c2)OCO3)C(=O)/C1=C\c1cccc(OCCO)c1 | . | . | .
COc1cc(-c2ccccc2)c2ccccc2n1 | . | / | .
O=C(NC1CSc2c1nc1ccccc1c2C(=O)O)c1ccccc1 (stereo unspecified) | . | / | 41
CCC1CN(C(=O)c2cc(C(C)C)on2)CCC(=O)N1Cc1ccccc1 (stereo unspecified) | 62 | / | .
Nc1c(S(=O)(=O)O)cc(Nc2ccc(Nc3nc(Cl)nc(Nc4ccc(S(=O)(=O)O)cc4)n3)c(S(=O)(=O)O)c2)c2c1C(=O)c1ccccc1C2=O | . | 67 | .
O=C(CN1C(=O)c2cc(Cl)c(Cl)cc2C1=O)c1ccc[nH]1 | . | . | .
CC(C)N1CCc2c(sc(NC(=O)c3ccnn3C)c2-c2nc3ccccc3s2)C1 | / | . | .
CCOC(=O)c1cc(C#N)c(C)nc1N1CCN(Cc2ccccc2-c2ccccc2)CC1 | . | . | .
COc1ccc(CN2COc3ccc4c(c3C2)O/C(=C\c2ccncc2)C4=O)cc1 | . | . | .
Cc1ccc(C(=O)Nc2ccc(S(=O)(=O)O)c3cc(S(=O)(=O)O)cc(S(=O)(=O)O)c23)cc1NC(=O)c1cccc(NC(=O)Nc2cccc(C(=O)Nc3cc(C(=O)Nc4ccc(S(=O)(=O)O)c5cc(S(=O)(=O)O)cc(S(=O)(=O)O)c45)ccc3C)c2)c1 | . | 80 | 80
O=C(O)c1c[nH]c2cc(C(F)(F)F)ccc2c1=O | . | . | .
SMILES | NPYLR7 ag | mcGAS lum | hcGAS inh
N#CC(=Cc1c(F)c(F)c(F)c(F)c1F)c1ccccn1 | 99 | . | .
CC1CCCCN1CCCNC(=O)c1ccc(S(=O)(=O)N2CCCC2)s1 (stereo unspecified) | / | . | .
C[C@@H](NC(=O)c1ccc2nc(-c3ccccc3)c(-c3ccccc3)nc2c1)C(C)(C)C | . | / | .
CC(C)(C)c1ccc(S(=O)(=O)Nc2cc(Sc3ncn[nH]3)c(O)c3ccccc23)cc1 | . | . | .
CC(C)OC(=O)C(C(=O)C(F)(F)F)c1cc(NS(=O)(=O)c2ccc(Cl)cc2)ccc1O (stereo unspecified) | 44 | / | .
O=C(CCl)Nc1cc([N+](=O)[O-])ccc1Nc1ccc(F)cc1 | . | 57 | .
O=C(O)c1ccc(CSc2nnc(-c3cccnc3)n2-c2cccc(Cl)c2)cc1 | . | . | .
O=[N+]([O-])c1ccc(Nc2ccc(F)cc2)c([N+](=O)[O-])c1 | . | . | .
O=C(NN1C(=O)C2C3C=CC(C4CC34)C2C1=O)c1cccc(Cl)c1 (stereo unspecified) | . | 85 | .
COC(=O)C1CSCCC1=O (stereo unspecified) | . | / | .
COc1ccc(/C=C2\Oc3c(ccc4c3CN(Cc3ccncc3)CO4)C2=O)cc1 | 67 | . | .
CCOC(=O)c1[nH]c(C)c(C(=O)N2CCCC(C(=O)c3ccc(OC)c(F)c3)C2)c1C (stereo unspecified) | . | / | .
Nc1cc(N)cc(C(=O)N2CCCCC2)c1 | . | / | .
CC(=O)c1cccc(NS(=O)(=O)c2cc(C(=O)Nc3ccccc3C)ccc2C)c1 | . | . | .
Cc1ccc(S(=O)(=O)Nc2ccc3c(c2)OCCCO3)cc1C | . | / | .
CCC(CO)N=Cc1ccc(O)cc1 (stereo unspecified) | . | . | .
CN1CCN(c2cc(Cl)nc(SCc3ccc(C(=O)NCCN4CCCC4)cc3)n2)CC1 | . | . | 69
